{"source": "the supplement of paper PMC11624193", "about": "“Coupling cellular drug-target engagement to downstream pharmacology with CeTEAM” (Nature Communications, 2024)", "note": "Counter-ions that a name gives are not always drawn."}
{"molecular_target": "PARP1 L713F-nLuc biosensor (HCT116) (UniProt P09874)", "sequence (P09874 whole entry L713F, looked up)": "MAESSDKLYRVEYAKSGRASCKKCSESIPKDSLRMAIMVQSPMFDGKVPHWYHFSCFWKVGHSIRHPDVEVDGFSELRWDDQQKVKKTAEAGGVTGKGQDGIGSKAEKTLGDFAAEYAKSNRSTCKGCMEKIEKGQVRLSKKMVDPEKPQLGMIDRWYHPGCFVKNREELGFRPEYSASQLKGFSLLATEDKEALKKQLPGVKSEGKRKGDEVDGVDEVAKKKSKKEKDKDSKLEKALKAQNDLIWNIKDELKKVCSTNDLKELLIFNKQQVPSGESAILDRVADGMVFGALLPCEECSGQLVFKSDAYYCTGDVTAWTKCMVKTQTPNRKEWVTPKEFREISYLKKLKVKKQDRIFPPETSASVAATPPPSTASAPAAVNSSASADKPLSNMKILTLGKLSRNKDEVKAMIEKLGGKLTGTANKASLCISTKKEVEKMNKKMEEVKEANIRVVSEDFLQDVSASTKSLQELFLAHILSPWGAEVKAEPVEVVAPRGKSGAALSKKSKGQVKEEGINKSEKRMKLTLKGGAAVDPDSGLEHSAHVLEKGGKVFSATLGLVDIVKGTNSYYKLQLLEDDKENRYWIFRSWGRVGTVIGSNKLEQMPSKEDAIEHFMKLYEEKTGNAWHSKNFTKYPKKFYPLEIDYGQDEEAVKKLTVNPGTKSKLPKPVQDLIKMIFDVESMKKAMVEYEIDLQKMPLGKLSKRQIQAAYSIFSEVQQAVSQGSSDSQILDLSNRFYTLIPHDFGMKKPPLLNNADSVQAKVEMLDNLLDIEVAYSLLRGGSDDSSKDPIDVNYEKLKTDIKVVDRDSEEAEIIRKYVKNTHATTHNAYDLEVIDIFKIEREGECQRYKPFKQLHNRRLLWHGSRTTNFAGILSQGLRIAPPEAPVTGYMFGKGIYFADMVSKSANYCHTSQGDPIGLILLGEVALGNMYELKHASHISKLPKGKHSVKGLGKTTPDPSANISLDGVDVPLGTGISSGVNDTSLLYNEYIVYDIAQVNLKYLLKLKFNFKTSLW", "experiment": "PARP1 L713F-nLuc/akaLuc ratio relative to DMSO control (biosensor stabilization) (fold change); higher = more PARP1 biosensor stabilization (target engagement / stabilizer), active = hit call of the paper", "conditions": "stock concentration (mM; final µM = stock mM x 1): 10; 24 h;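 active = log2 fold change beyond 2 SD from the library mean after excluding viability outliers; inactive = within 2 SD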"}
{"smiles": "CN(C)C(=O)/C(C#N)=C/c1ccc(-c2nc3cnc4[nH]ccc4c3n2C2CCCCC2)o1", "PARP1 L713F-nLuc/akaLuc ratio": "1.08 (inactive)"}
{"smiles": "CS(=O)(=O)N1CCN(Cc2cc3nc(-c4cccc5[nH]ncc45)nc(N4CCOCC4)c3s2)CC1", "note": "[Pictilisib (GDC-0941)]", "PARP1 L713F-nLuc/akaLuc ratio": "0.659 (inactive)"}
{"smiles": "Cc1cc(CN)cc(C)c1-c1ncn(C)c1-c1ccnc2cc(F)ccc12", "note": "[BI-9321 (trihydrochloride)]", "PARP1 L713F-nLuc/akaLuc ratio": "0.66 (inactive)"}
{"smiles": "N#CC1(c2ccc(NC(=O)c3cccnc3NCc3ccncc3)cc2)CCCC1", "PARP1 L713F-nLuc/akaLuc ratio": "0.967 (inactive)"}
{"smiles": "O=C(NCC1(c2nc(-c3ccccc3)cs2)CCOCC1)c1cccc(-c2noc(C(F)(F)F)n2)c1", "PARP1 L713F-nLuc/akaLuc ratio": "0.465 (inactive)"}
{"smiles": "CCOC(=O)c1c[nH]c2c(ccc3cccnc32)c1=O", "note": "[1,4-DPCA ethyl ester]", "PARP1 L713F-nLuc/akaLuc ratio": "1.19 (inactive)"}
{"smiles": "CC[C@]1(O)C[C@H]2CN(CCc3c([nH]c4ccccc34)[C@@](C(=O)OC)(c3cc4c(cc3OC)N(C=O)[C@H]3[C@@](O)(C(=O)OC)[C@H](OC(C)=O)[C@]5(CC)C=CCN6CC[C@]43[C@@H]65)C2)C1", "note": "[Vincristine sulfate]", "PARP1 L713F-nLuc/akaLuc ratio": "0.783 (inactive)"}
{"smiles": "Cc1nn2c([nH]c(=O)c3cccnc32)c1C#N", "PARP1 L713F-nLuc/akaLuc ratio": "0.851 (inactive)"}
{"smiles": "CC[C@@](C)(Nc1ccnc(-c2c[nH]c3ncccc23)n1)C(=O)NCC(F)(F)F", "note": "[Decernotinib]", "PARP1 L713F-nLuc/akaLuc ratio": "0.707 (inactive)"}
{"smiles": "Cc1nc(F)ccc1-c1cc(Cn2ccn(C)c2=N)cc(C(=O)NCc2ccc(Cl)c(Cl)c2)c1", "PARP1 L713F-nLuc/akaLuc ratio": "0.928 (inactive)"}
{"smiles": "N#Cc1cc(F)cc(Oc2ccc(S(=O)(=O)C(F)F)c3c2CC(F)(F)[C@H]3O)c1", "PARP1 L713F-nLuc/akaLuc ratio": "0.774 (inactive)"}
